Test results: PubChem BioAssay
Active and inactive are the calls of the source.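 The calls were made as follows, unless noted: active = inhibition at or above 50% at 10 µM; inactive = inhibition below 50%.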

How the values were obtained:
[1] = inhibitors of TNFa-induced NFkB p65 translocation, primary screen, imaging, HUVEC, MLSMR starter and 10KST1 sets (AID 438;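 active = inhibition above 20% together with a positive visual image hit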;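 also: compound added about 3h40 before a 20 min TNFalpha stimulation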;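 as to inhibition: signal is the nuclear over cytoplasmic p65 intensity ratio per well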); conditions: HUVEC TNFa-induced p65 nuclear translocation; cell count: measured here: nuclei count (cytotoxicity indicator), at 2.08 µM; inhibition: at 2 µM, stronger effect = higher value, 0% TNFa-plus-vehicle, 100% no-TNFa wells
[2] = inhibitors of mutant huntingtin aggregation, primary screen, imaging, exon1htt(103Q)mCFP cells, high-content imaging (AID 483;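 active = visual image review flags a hit and inhibition of aggregation exceeds 20%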;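 also: compound exposure lasted 3 days before fixation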;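 as to nuclei count: percent of the per-plate median nuclei count of sample wells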); conditions: exon1htt(103Q)mCFP cell line, aggregate imaging, at 2 µM; inhibition of aggregation: stronger effect = higher value; nuclei count: measured here: cell count, toxicity
[3] = inhibitors of E-selectin induction by TNFa, primary screen, imaging, HUVEC, immunofluorescence, MLSMR starter and 10KST1 sets (AID 487;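 active = visually confirmed hit in the image check and inhibition above 20%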;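 as to inhibition: signal is fraction of cell area covered by stained E-selectin grains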;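 as to nuclei count: 100% = median nuclei count of all wells on the same plate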); conditions: HUVEC TNFalpha-induced E-selectin immunofluorescence imaging, at 2 µM; inhibition: stronger effect = higher value; nuclei count: measured here: cell number, toxicity
[4] = biological target: Voltage-gated potassium channel subunit beta-2 (Rattus norvegicus) (UniProt P62483); test: KvBeta enzyme negative modulators, primary screen, biochemical, NADPH fluorescence (AID 622;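 active = fluorescence slope higher than the sample average by over 3 SD, cut at about -0.22 in these data, passing the limit was not always enough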;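 also: slope of raw intensity against log time taken from 70 to 1610 s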); conditions: recombinant KvBeta, 4-cyanobenzaldehyde reduction, at 10 µM, stronger effect = higher value
Voltage-gated potassium channel subunit beta-2 (Rattus norvegicus), sequence (P62483 whole entry, looked up): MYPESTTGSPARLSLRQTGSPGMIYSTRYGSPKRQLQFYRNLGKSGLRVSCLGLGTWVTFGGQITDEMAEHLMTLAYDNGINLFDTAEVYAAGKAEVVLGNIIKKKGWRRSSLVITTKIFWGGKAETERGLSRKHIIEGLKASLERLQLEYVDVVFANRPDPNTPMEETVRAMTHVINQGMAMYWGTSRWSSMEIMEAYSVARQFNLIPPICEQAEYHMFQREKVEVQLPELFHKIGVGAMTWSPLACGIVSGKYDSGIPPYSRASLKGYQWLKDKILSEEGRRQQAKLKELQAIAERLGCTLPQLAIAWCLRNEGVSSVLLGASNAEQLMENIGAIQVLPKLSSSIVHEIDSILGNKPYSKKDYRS

[5] = biological target: Voltage-gated potassium channel subunit beta-2 (Rattus norvegicus) (UniProt P62483); test: KvBeta positive modulators, primary screen, biochemical, NADPH fluorescence (AID 623;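 active = NADPH fluorescence slope more negative than the mean of all samples by about 3 SD, 99.7% confidence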;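 also: fluorescence intensity change per second fitted from 20 to 320 s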); conditions: Recombinant KvBeta, NADPH fluorescence decrease slope, 10 min; at 10 µM; stronger effect = lower value
[6] = biological target: Alpha-2C adrenergic receptor (Homo sapiens) (UniProt P18825); test: modulators of alpha2C/GIRK thallium flux, primary screen, cell-based, HEK293 alpha2C/GIRK1/2 (AID 624;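 active = fluorescence slope after compound addition differing from the mean of all screened samples at 99.7% confidence, in either direction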;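 also: slope of fluorescence ratio to pre-addition baseline per second over 15 to 24 s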); conditions: thallium flux BTC fluorescence, at 10 µM, actives lie on both sides
Alpha-2C adrenergic receptor (Homo sapiens), sequence (P18825 whole entry, looked up): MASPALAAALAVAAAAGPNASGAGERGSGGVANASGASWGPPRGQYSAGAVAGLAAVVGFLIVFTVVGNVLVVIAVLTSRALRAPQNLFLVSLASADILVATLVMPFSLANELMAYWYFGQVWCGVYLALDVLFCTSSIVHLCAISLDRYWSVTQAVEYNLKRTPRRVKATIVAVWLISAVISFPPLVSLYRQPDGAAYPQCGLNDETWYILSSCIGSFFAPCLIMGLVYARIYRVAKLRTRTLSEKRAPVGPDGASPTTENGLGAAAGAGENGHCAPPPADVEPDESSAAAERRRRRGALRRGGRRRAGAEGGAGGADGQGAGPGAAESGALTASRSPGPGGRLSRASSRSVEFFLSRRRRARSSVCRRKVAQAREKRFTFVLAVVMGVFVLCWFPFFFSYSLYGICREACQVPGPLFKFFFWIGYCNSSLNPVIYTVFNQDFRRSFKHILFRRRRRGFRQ

[7] = inhibitors of Sendai virus-induced IRF3 signaling, primary screen, TLR/RLR signaling modifier project, cell-based, Sendai virus stimulus, luciferase, 10K MLSCN set (AID 602276); conditions: HEK293 RL24 IRF3 luciferase reporter, at 10 µM, stronger effect = higher value;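 also: firefly luciferase from ISG56 promoter only with Renilla not read in this screen; 0% = Sendai virus plus DMSO and 100% = medium plus DMSO without virus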
[8] = inhibitors of poly I:C-induced TLR3 signaling, primary screen, cell-based, poly I:C stimulus, luciferase, 10K MLSCN set (AID 602277;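 active = inhibition of the reporter signal at or above 50%; inactive = inhibition below 50%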); conditions: HEK293-TLR3 RL24 IRF3 luciferase reporter, at 10 µM, stronger effect = higher value

SMILES | cell count [1] | inhibition [1] | inhibition of aggregation [2] | nuclei count [2] [%] | inhibition [3] | nuclei count [3] [%] | fluorescence slope [4] | NADPH fluorescence slope [5] | slope [6] | inhibition [7] | inhibition [8]
CCCC1(C(=O)OC)NC(c2cc(OC)c(OC)c(OC)c2)C2C(=O)N(CC)C(=O)C21 (centres undefined) | 582 | 5.5% (inactive) | 8.1% (inactive) | 111 | -37.6% (inactive) | 110 | -0.48 (inactive) | 3.3e-05 (inactive) | 0.0052 (inactive) | -10.2% (inactive) | 2.76% (inactive)
COc1ccccc1NC(=O)C(C)NS(=O)(=O)c1ccc(F)cc1 (centres undefined) | 331 | 2.8% (inactive) | -6.8% (inactive) | 108 | -22.4% (inactive) | 100 | -0.476 (inactive) | -3.4e-05 (inactive) | 0.00634 (inactive) | 3.7% (inactive) | 46.5% (inactive)
CCC(C)C(=O)Nc1nc2c(s1)C(=O)CC(C)(C)C2 (centres undefined) | 612 | 6.9% (inactive) | -4.2% (inactive) | 102 | -8.8% (inactive) | 115 | -0.553 (inactive) | -2.6e-05 (inactive) | 0.00723 (inactive) | -7.18% (inactive) | -6.11% (inactive)
COc1ccccc1N1C(=O)CC(Sc2nc(C)cc(C)n2)C1=O (centres undefined) | 613 | -8.2% (inactive) | 15% (inactive) | 95.3 | -30.9% (inactive) | 90.9 | -0.447 (inactive) | -9.1e-05 (inactive) | 0.0075 (inactive) | 14.5% (inactive) | 19.3% (inactive)
CC(C)c1nnc(NC(=O)c2cnccn2)s1 | 425 | -0.5% (inactive) | -3.7% (inactive) | 103 | -38.5% (inactive) | 105 | -0.479 (inactive) | -4.7e-05 (inactive) | 0.00644 (inactive) | -7.98% (inactive) | -13.6% (inactive)
O=C(O)CCc1ccc(-c2ccc(Br)cc2)n1CC(=O)O | 339 | 7.5% (inactive) | -4.6% (inactive) | 90 | -65% (inactive) | 112 | -0.378 (inactive) | -5.5e-05 (inactive) | 0.00594 (inactive) | 10.9% (inactive) | 28.5% (inactive)
Cc1ccc(NC(=O)CN2CC(C)SC2=NC2CCCCC2)cc1 (centres undefined) | 519 | 10.1% (inactive) | -7.2% (inactive) | 109 | -38.8% (inactive) | 112 | -0.514 (inactive) | -4.1e-05 (inactive) | 0.00585 (inactive) | 17.3% (inactive) | 13.9% (inactive)
Cc1csc(NC(=O)C(Cc2ccccc2)n2cccc2)n1 (centres undefined) | 497 | -3.7% (inactive) | 27% (inactive) | 56.5 | -38.3% (inactive) | 117 | -0.538 (inactive) | -5.3e-06 (inactive) | 0.0101 (active) | 1.35% (inactive) | -7.22% (inactive)
Cc1nnc(SCc2cc(=O)[nH]c(N3CCCCC3)n2)s1 | 639 | 5% (inactive) | 0.6% (inactive) | 96.3 | 14.7% (inactive) | 107 | -0.592 (inactive) | -3.2e-05 (inactive) | 0.00759 (inactive) | 13.1% (inactive) | 19.7% (inactive)
Cn1cccc1Cc1nnc(SCC(=O)NCC2CCCO2)n1-c1ccc(F)cc1 (centres undefined) | 716 | -4% (inactive) | 50.2% (active) | 95.9 | -44.1% (inactive) | 111 | -0.537 (inactive) | -3e-05 (inactive) | 0.00677 (inactive) | 10.8% (inactive) | 39.9% (inactive)
COCCNC(=O)CN(C)S(=O)(=O)c1ccc(Br)cc1 | 465 | 2.1% (inactive) | -10.4% (inactive) | 106 | 24.8% (inactive) | 110 | -0.507 (inactive) | -3.7e-05 (inactive) | 0.00533 (inactive) | 11.2% (inactive) | 12.3% (inactive)
CCOc1cc(S(=O)(=O)NCc2ccc3c(c2)OCO3)ccc1F | 266 | 1.8% (inactive) | -4.1% (inactive) | 98.6 | -32.5% (inactive) | 103 | -0.407 (inactive) | -3.8e-05 (inactive) | 0.00471 (inactive) | 15.3% (inactive) | 9.83% (inactive)
CCC(C)(C)n1nnnc1C(c1cc2cc(C)ccc2[nH]c1=O)N1CCCC1 (centres undefined) | 353 | 4.2% (inactive) | -27.7% (inactive) | 103 | -273% (inactive) | 110 | -0.43 (inactive) | 2.7e-05 (inactive) | 0.00689 (inactive) | 13.6% (inactive) | 28.7% (inactive)
CCN(CC(=O)NC1CCS(=O)(=O)C1)C(=O)C(c1ccccc1)c1ccccc1 (centres undefined) | 887 | 3.8% (inactive) | -12.1% (inactive) | 105 | -74.7% (inactive) | 130 | -0.261 (inactive) | -5e-05 (inactive) | 0.00562 (inactive) | 6.14% (inactive) | 5.12% (inactive)
